Laboratory results published in PubChem BioAssay (NCATS).
Several values for one entry are separate records, joined by “and”; a condition that tells them apart may be missing. Equal entries are not always repeated. Inconclusive results are not listed. Activity calls are given as the source filed them. Unless noted, calls come from the whole dose curve; as a rule, active = well fitted curve in the direction sought with a large enough effect; inconclusive = small, poorly fitted or top-dose-only effect, or another doubt; inactive = no such curve, though single readings can be large; an effect the other way counts as inactive or inconclusive.

Key:
[1] = test system: Zika virus NS2B-NS3 protease (linked construct); experiment: Primary screen NINDS Rhodamine qHTS for Zika virus inhibitors (AID 1347160); note: nearly all actives have a fitted effect of over 55% in size
Procedure, shortened: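 Rhodamine110-peptide cleavage (1.5 µM substrate) by 25 nM linked NS2B-NS3 enzyme at pH 8.0 (Tris, Tween 20), after 15 min RT preincubation with compounds; 15-min fluorescence change normalized to controls and Hill-fitted.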

[2] = Primary qHTS for inhibitors of nuclear receptor binding SET domain protein 2 (NSD2) in an isogenic RCH-ACV NSD2 p.E1099K mutant (9B) (AID 1645876); note: potency is the fitted concentration of half-maximal effect; nearly all actives have a fitted effect of over 70% in size
[3] = Primary qHTS for inhibitors of nuclear receptor binding SET domain protein 2 (NSD2) in an RCH-ACV wild type WT cells (2C) (AID 1645877); note: potency is the fitted concentration of half-maximal effect; nearly all actives have a fitted effect of over 70% in size
[4] = molecular target: Glutathione peroxidase 1 (Homo sapiens) (UniProt P07203); experiment: Primary qHTS Assay for Inhibitors of Recombinant Selenoprotein Glutathione Peroxidase 1 (GPX1) (AID 1845191); note: nearly all actives have a fitted effect of over 65% in size
Procedure, shortened: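 GR-coupled readout: NADPH consumption tracked by fluorescence, ex 340/em 450 nm, at t=0 and after 15 min at RT. Final mix 10 nM GPX1, 1 mM GSH, 0.5 mM CHP, 0.5 mM NADPH, 100 nM GR, 0.01% BSA, following 30 min enzyme–compound preincubation.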

[5] = molecular target: Phospholipid hydroperoxide glutathione peroxidase GPX4 (Homo sapiens) (UniProt P36969); experiment: Primary qHTS Assay for Inhibitors of Recombinant Selenoprotein Glutathione Peroxidase 4 (GPX4) (AID 1845192); details: outcome: dose series up to 50 µM unless noted; note: nearly all actives have a fitted effect of over 65% in size; note: potency is the fitted concentration of half-maximal effect
Procedure, shortened: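 Steps: GPX4 plus compound, 30 min RT; add GR/GSH/NADPH master mix; start with cumene hydroperoxide; read 340/450 nm fluorescence at 0 and 15 min. Finals were 200 nM GPX4, 1 mM GSH, 0.5 mM CHP, 0.5 mM NADPH, 100 nM GR.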

[6] = molecular target: Luciferin 4-monooxygenase (Photinus pyralis) (UniProt P08659); experiment: Primary firefly luciferase (FLuc) qHTS assay for identification of artifact compounds. (AID 1845220); note: nearly all actives have a fitted effect of over 60% in size; note: potency is the fitted concentration of half-maximal effect
Procedure, shortened: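 Enzymatic FLuc inhibition assay: compounds pre-exposed to luciferin/ATP (10 uM each) for 15 min, then purified P. pyralis enzyme at 10 nM added. Read-out: luminescence at 5 min.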

[7] = Primary fluorescence-based thiol-reactive (MSTI) qHTS assay for identification of artifact compounds. (AID 1845221);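 note: thiol-reactive compounds lower the probe fluorescence signal; nearly all actives have a fitted effect of over 65% in size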
Procedure, shortened: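 MSTI probe at 4 uM final in 2% DMSO/PBS pH 7.4; compounds, 1 h at room temperature in dark. Fluorescence Ex/Em 525/598 nm, normalised to Acetyl-MSTI and MSTI, fitted to 4-parameter Hill.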

[8] = test system: Nanoluciferase (engineered Oplophorus gracilirostris luciferase); experiment: Primary Nanoluciferase (NLuc) qHTS assay for identification of artifact compounds. (AID 1845222);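 note: NLuc secreted into diluted conditioned medium of S16 cells; 0% = DMSO and -100% = no enzyme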
Procedure, shortened: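 S16 cell supernatant NLuc, 1:55; cpds qHTS; 15 min RT dark; Nano-Glo substrate 1:100, 5 min; luminescence; Hill fit of % inhibition.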

[9] = Primary redox qHTS assay for identification of artifact compounds. (AID 1845223);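 note: 0% = DMSO and 100% = reference compound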
Procedure, shortened: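 Redox-cycling detection via DTT (250 uM final) oxidation coupled to Amplex Red (25 uM)/HRP (250 mU/mL) in HBSS. 15 min preincubation plus 30 min after DTT, room temperature. Ex/Em 525/598 nm; 4-parameter Hill fit against DMSO and 10 uM DA3003.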

[10] = test system: C33A; experiment: Primary qHTS to identify gynecologic anti-cancer compounds using libraries of approved drugs and bioactive compounds (AID 1345084); details: Gynecologic cancer cell panel viability, ATPlite luminescence, 48 h; series mostly up to 57.5 µM; note: nearly all actives have a fitted effect of over 55% in size; note: potency is the fitted concentration of half-maximal effect
Procedure, shortened: (§1)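 Cells, 1,000 per well, plated 16 h, then exposed 48 h at 37 C to compounds. Viability by ATPlite luminescence after 15 min at room temperature.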

[11] = test system: CASKI; experiment: as above; details: Gynecologic cancer cell panel viability, ATPlite luminescence, 48 h; series mostly up to 57.5 µM
Procedure, shortened: as §1

[12] = test system: Es-2; experiment: as above; details: Gynecologic cancer cell panel viability, ATPlite luminescence, 48 h; series mostly up to 57.5 µM
Procedure, shortened: as §1

[13] = test system: HeLa; experiment: as above; details: Gynecologic cancer cell panel viability, ATPlite luminescence, 48 h; series mostly up to 57.5 µM
Procedure, shortened: as §1

[14] = test system: Hek293T; experiment: as above; details: Gynecologic cancer cell panel viability, ATPlite luminescence, 48 h, control line for the selectivity index; series mostly up to 57.5 µM
Procedure, shortened: as §1

[15] = test system: JEG-3; experiment: as above; details: Gynecologic cancer cell panel viability, ATPlite luminescence, 48 h; series mostly up to 57.5 µM
Procedure, shortened: as §1

[16] = test system: OV90; experiment: as above; details: Gynecologic cancer cell panel viability, ATPlite luminescence, 48 h; series mostly up to 57.5 µM
Procedure, shortened: as §1

[17] = test system: Tov-21-G; experiment: as above; details: Gynecologic cancer cell panel viability, ATPlite luminescence, 48 h; series mostly up to 57.5 µM
Procedure, shortened: as §1

[18] = test system: Tov112D; experiment: as above; details: Gynecologic cancer cell panel viability, ATPlite luminescence, 48 h; series mostly up to 57.5 µM
Procedure, shortened: as §1

[19] = molecular target: Calcium and integrin-binding protein 1 (Homo sapiens) (UniProt Q99828); experiment: Primary qHTS for Identification of Calcium Integrin Binding Protein 1 (CIB1) Competitor (AID 1508620);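 note: GST tagged CIB1 binding a fluorescein labelled alphaIIb integrin peptide tracer; top concentration of the series differs between compounds; % is set by controls: 0 for no effect and ±100 for the full control effect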
Procedure, shortened: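 Fluorescence polarization competition: GST-tagged CIB1 (1 uM final) preincubated with compound 15 min at room temperature, then FITC-labelled alphaIIb peptide (100 nM final) added. After 15 min at room temperature, polarization read at Ex 480/Em 540.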

[20] = qHTS drug screen for cell cycle checkpoint inhibitors in PARPi-resistant BRCA-mutant ovarian cancer cell lines. (AID 1963452; calls by dose curve; note: potency is the fitted concentration of half-maximal effect); details: PEO1/OlaR viability, CellTiter-Glo luminescence, 96 h; for Z-AUC: stronger effect = lower value
Procedure, shortened: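 PEO1, PEO4 and PEO1/OlaR ovarian cancer cells, 600 per well, exposed 96 h at 37C to a dilution series. Viability read by CellTiter-Glo luminescence, normalized to DMSO and empty wells; activity summarized as Z-AUC.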

[21] = measured here: PEO1 parental Z-AUC

Calcium and integrin-binding protein 1 (Homo sapiens), sequence (Q99828 whole entry, looked up): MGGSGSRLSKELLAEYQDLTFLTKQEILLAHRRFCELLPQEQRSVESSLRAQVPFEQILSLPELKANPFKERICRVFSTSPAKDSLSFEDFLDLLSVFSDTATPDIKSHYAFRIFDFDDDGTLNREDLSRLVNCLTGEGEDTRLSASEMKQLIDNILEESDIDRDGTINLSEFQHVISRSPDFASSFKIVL
Glutathione peroxidase 1 (Homo sapiens), sequence (P07203 whole entry, looked up): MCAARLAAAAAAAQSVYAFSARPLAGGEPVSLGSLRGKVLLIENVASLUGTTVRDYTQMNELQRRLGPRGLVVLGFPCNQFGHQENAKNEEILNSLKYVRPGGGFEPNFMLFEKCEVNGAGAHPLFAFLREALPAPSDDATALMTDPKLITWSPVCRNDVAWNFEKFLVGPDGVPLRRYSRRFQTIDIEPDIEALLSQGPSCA
Phospholipid hydroperoxide glutathione peroxidase GPX4 (Homo sapiens), sequence (P36969 whole entry, looked up): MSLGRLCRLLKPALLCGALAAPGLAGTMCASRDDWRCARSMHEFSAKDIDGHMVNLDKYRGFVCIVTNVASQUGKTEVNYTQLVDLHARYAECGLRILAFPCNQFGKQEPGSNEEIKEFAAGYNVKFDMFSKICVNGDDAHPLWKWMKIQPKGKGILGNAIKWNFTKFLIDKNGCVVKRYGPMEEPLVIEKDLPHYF

Cc1ccc(C(=O)N2CCN(c3ccc([N+](=O)[O-])cc3)CC2)cc1Cl
active: Potency [2] 12.9 µM | Potency [3] 11.5 µM
inactive: Potency [1] | Potency [4] | Potency [5] | Potency [6] | Potency [7] | Potency [8] | Potency [9] | Potency [10] | Potency [11] | Potency [12] | Potency [13] | Potency [14] | Potency [15] | Potency [16] | Potency [17] | Potency [18]

C[C@@H]1COCCN1c1cc(C2(S(C)(=N)=O)CC2)nc(-c2ccnc3[nH]ccc23)n1 (stereo not given in full)
inactive: outcome [19]
-1.89: Z-AUC ([20]; measured here: PEO4 Z-AUC)
active: Potency [2] 662 nM and 3.66 µM | Potency [3] 662 nM and 2.31 µM | Potency [5] 20.2 µM | Potency [20] 2.75 µM
-1.94: Z-AUC [20, 21]

C=C(C)C(=O)OC1[C@@H]2C(=C)C(=O)O[C@@H]2C[C@@H](C)[C@@H]2C=CC(=O)[C@@]12C (stereo not given in full)
active: Potency [3] 10.1 µM
inactive: Potency [1] | outcome [19] | Potency [4] | Potency [5] | Potency [6] | Potency [7] | Potency [8] | Potency [9] | Potency [10] | Potency [11] | Potency [12] | Potency [13] | Potency [15] | Potency [16] | Potency [18]

N#CCC(C1CCCC1)n1cc(-c2ncnc3[nH]ccc23)cn1 (stereo not given)
active: Potency [2] 12.9 µM | Potency [3] 20.5 µM | Potency [5] 18 µM
inactive: Potency [1] | outcome [19] | Potency [6] | Potency [7] | Potency [8] | Potency [9] | Potency [10] | Potency [11] | Potency [12] | Potency [13] | Potency [14] | Potency [15] | Potency [16] | Potency [17] | Potency [18]

CC(C)(C)c1ccc(-c2nc3ccccc3[nH]2)cc1
inactive: Potency [1] | outcome [19] | Potency [4] | Potency [5] | Potency [7] | Potency [8] | Potency [9]
active: Potency [2] 8.93 µM | Potency [3] 6.32 µM | Potency [6] 0.0294 µM | Potency [10] 1.26 µM | Potency [11] 1.12 µM | Potency [12] 1.58 µM | Potency [13] 2.24 µM | Potency [14] 2.24 µM | Potency [15] 1.78 µM | Potency [16] 1.41 µM | Potency [17] 1.41 µM | Potency [18] 3.98 µM

CNC(=O)c1cccc2cc(Oc3ccnc4cc(OCC5(N)CC5)c(OC)cc34)ccc12
inactive: Potency [1] | outcome [19] | Potency [4] | Potency [5] | Potency [6] | Potency [7] | Potency [8] | Z-AUC [20] 0.323 | Potency [10] | Potency [11] | Potency [12] | Potency [13] | Potency [14] | Potency [15] | Potency [17] | Potency [18]
active: Potency [2] 14.8 µM and 20.6 µM | Potency [3] 10.5 µM and 23.1 µM
0.465: Z-AUC [20, 21]
0.47: Z-AUC ([20]; measured here: PEO4 Z-AUC)

OCC(CO)(CO)NCC(O)Cn1c2ccc(Cl)cc2c2cc(Cl)ccc21 (stereo not given)
active: Potency [2] 20.5 µM | Potency [3] 20.5 µM
inactive: Potency [1] | outcome [19] | Potency [4] | Potency [5] | Potency [6] | Potency [7] | Potency [8] | Potency [10] | Potency [11] | Potency [12] | Potency [13] | Potency [14] | Potency [15] | Potency [16] | Potency [17] | Potency [18]

CC(=O)c1c(OCCN2CCCCC2)c(OCCC(C)c2ccc(F)cc2)c2oc(C)nc2c1C (stereo not given)
inactive: Potency [1] | Potency [4] | Potency [5] | Potency [6] | Potency [7] | Potency [8] | Potency [9] | Potency [10] | Potency [11] | Potency [12] | Potency [13] | Potency [15] | Potency [16] | Potency [17] | Potency [18]

C/C=C(/COC(=O)/C(C)=C/C)C(=O)OC/C=C/c1ccc(OC)cc1
inactive: Potency [1] | Potency [4] | Potency [5] | Potency [6] | Potency [7] | Potency [8] | Potency [9] | Potency [10] | Potency [11] | Potency [12] | Potency [13] | Potency [14] | Potency [15] | Potency [16] | Potency [17]

CCC(C)n1cc(C)c2c(C(=O)NCc3c(C)cc(C)[nH]c3=O)cc(-c3ccc(N4CCNCC4)nc3)cc21 (stereo not given)
inactive: Potency [1] | outcome [19] | Potency [6] | Potency [8] | Potency [9] | Potency [10] | Potency [11] | Potency [12] | Potency [13] | Potency [14] | Potency [15] | Potency [16] | Potency [17] | Potency [18]
active: Potency [2] 20.5 µM | Potency [3] 14.5 µM

CC/C(=C(\c1ccc(O)cc1)c1ccc(OCCNC)cc1)c1ccccc1
inactive: Potency [1] | Potency [4] | Potency [5] | Potency [6] | Potency [7] | Potency [8] | Potency [9] | Potency [10] | Potency [11] | Potency [12] | Potency [13] | Potency [14] | Potency [15] | Potency [16] | Potency [17] | Potency [18]

CC1CCC2C(C)(C)C(O)CCC2(C)C12Cc1c(O)cc3c(c1O2)CN(C(CCCN=C(N)N)C(=O)O)C3=O (stereo not given)
active: Potency [3] 8.93 µM
inactive: Potency [1] | outcome [19] | Potency [4] | Potency [5] | Potency [6] | Potency [7] | Potency [8] | Potency [9] | Potency [10] | Potency [11] | Potency [12] | Potency [13] | Potency [15] | Potency [16] | Potency [17]

Cc1ccccc1C(=O)Nc1ccc(C(=O)N2CCC[C@@H](O)c3cc(Cl)ccc32)c(C)c1
inactive: Potency [1] | Potency [4] | Potency [5] | Potency [6] | Potency [7] | Potency [8] | Potency [9] | Potency [10] | Potency [11] | Potency [12] | Potency [13] | Potency [14] | Potency [15] | Potency [16] | Potency [17] | Potency [18]
